# Screening results deposited in PubChem BioAssay by National Center for Advancing Translational Sciences (NCATS).
# Sampled rows, rich in hits. Any-hit rate of the full collection: about 3.3%.
# Sm TGR inh: blocks Schistosoma mansoni thioredoxin glutathione reductase; Q962Y6; purified TGR, DTNB reduction, TNB absorbance 405 nm; Potency, µM (series often up to 114 µM), for the others: top-dose activity change, negative = inhibition, usual class: inhibitors; actives 3% (n = 360,000); also: nearly all actives have a fitted effect of over 60% in size
#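 TGR 20 nM + NADPH 100 uM (dispensed conc.), cpd preinc 15 min RT; start with NADPH (500 uM addition) then DTNB (15 mM addition). Kinetic TNB absorbance, 405 nm filter. Four-parameter Hill fit across titration.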
# LmPK inhibitor: blocks Leishmania mexicana pyruvate kinase activity. purified LmPK, Kinase-Glo ATP luminescence, 1 h. Q27686. Potency, µM (series often up to 57.5 µM), without a hit: at the top dose activity change, negative = inhibition, actives largely listed as inhibitors. actives 0.37% (n = 290,000)
# Target sequence (Q27686 whole entry, looked up): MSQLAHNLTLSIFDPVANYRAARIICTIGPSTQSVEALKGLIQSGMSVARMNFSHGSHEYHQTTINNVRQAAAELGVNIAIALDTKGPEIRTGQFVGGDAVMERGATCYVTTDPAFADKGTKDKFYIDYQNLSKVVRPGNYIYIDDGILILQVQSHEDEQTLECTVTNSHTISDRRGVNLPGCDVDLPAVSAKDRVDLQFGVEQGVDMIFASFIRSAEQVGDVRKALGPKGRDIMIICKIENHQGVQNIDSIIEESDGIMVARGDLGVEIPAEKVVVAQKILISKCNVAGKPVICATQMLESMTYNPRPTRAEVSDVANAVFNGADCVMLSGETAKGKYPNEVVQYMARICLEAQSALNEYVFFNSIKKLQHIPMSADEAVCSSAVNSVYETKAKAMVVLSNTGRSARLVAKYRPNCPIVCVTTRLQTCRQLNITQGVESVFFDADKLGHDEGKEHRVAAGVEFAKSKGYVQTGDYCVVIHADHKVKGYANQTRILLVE
#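 In 50 mM imidazole pH 7.2 with 7 mM MgCl2, LmPK (0.1 nM) turned over PEP (0.5 mM) and ADP (0.1 mM) for 1 h at room temperature. Luciferase read-out of ATP.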
# Giardia FBPA inh-1: Giardia lamblia aldolase inhibition. actives 0.71% (n = 290,000). purified Giardia FBPA. Potency, µM (top dose mostly 59.6 µM), inactives show at the highest dose activity, negative = inhibition, usual class: inhibitors. A8B2U2; also: nearly all actives have a fitted effect of over 55% in size
#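 40 nM FBPA preincubated 10 min at RT with compound (up to 57.5 uM final), then substrate plus GAPDH/TPI/NAD/arsenate coupling and diaphorase/resazurin added. Fluorescence read after 20 min at RT, 525/598 nm.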
# RE007 growth inh: less growth of the S. pombe RE007 Vpr strain; S. pombe RE007 Vpr strain, BacTiter-Glo ATP luminescence, 24 h; Potency, µM (doses to about 92.2 µM), inactives show at the top dose activity change, negative = less growth, most hits filed as inhibitors; actives 0.21% (n = 360,000); AID 651644; active = well fitted falling curve with a large enough effect; inconclusive = small, poorly fitted or top-dose-only effect; inactive = no such curve, though single readings can be large or run the other way; also: nearly all actives have a fitted effect of over 50% in size
#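 Fission yeast RE007 carrying one integrated HIV-1 vpr copy, seeded at OD 0.01 in PMG+AL medium with 23 nL pinned compound. Grown 24 h at 30 degrees; viability read by BacTiter-Glo luminescence after 5 min.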
# Tb PYK inh: inhibitors of Trypanosoma brucei pyruvate kinase. Q57TT1. TbPYK enzyme, Kinase-Glo Plus ATP luminescence, 45 min. Potency, µM (doses to about 76.8 µM), inactives show top-dose activity, negative = inhibition, usual class: inhibitors. actives 0.12% (n = 410,000); also: nearly all actives have a fitted effect of over 50% in size
#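 Luminescent Kinase-Glo Plus end-point after 45 min room-temperature reaction of T. brucei pyruvate kinase started with 130 uM ADP (final). Buffer TEA 50 mM pH 7.2 with KCl, MgCl2, BSA, Tween-20; titration-based qHTS with fitted concentration-effect curves.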
# Giardia growth: blocks growth of Giardia lamblia trophozoites. shares compounds with Giardia FBPA inh-1. Giardia lamblia trophozoite growth inhibition. Potency, µM (top dose mostly 57.5 µM), for inactives: at the top dose activity change, negative = inhibition, most hits filed as inhibitors. actives 5% (n = 1,500);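 also: trophozoites exposed to compound for 48 h at 37 °C; nearly all actives have a fitted effect of over 70% in size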
# Mammal cell tox: counter-screen for Giardia aldolase inhibitors: mammalian cell toxicity. Potency, µM (series often up to 57.5 µM), for inactives: top-dose viability change, negative = toxicity, most hits filed as inhibitors. actives 4% (n = 1,500). mammalian cell viability counter-screen, qHTS. shares compounds with Giardia FBPA inh-1;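 also: Chinese hamster ovary cells used as mammalian cytotoxicity surrogate; viability measured as cellular ATP by luminescence; compound exposure lasted 48 h before reading; nearly all actives have a fitted effect of over 60% in size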
# Giardia FBPA inh-2: confirmation of Giardia fructose-bisphosphate aldolase inhibitors; actives 5% (n = 1,500); Potency, µM (doses to about 57.5 µM), without a hit: at the highest dose activity change, negative = inhibition, most hits filed as inhibitors; purified Giardia aldolase enzyme activity, qHTS; shares compounds with Giardia FBPA inh-1; also: nearly all actives have a fitted effect of over 45% in size
# Rabbit aldolase: blocks rabbit muscle aldolase in Giardia aldolase selectivity test | shares compounds with Giardia FBPA inh-1 | Rabbit muscle FBPA enzyme inhibition, selectivity counter-screen | Potency, µM (top dose mostly 57.5 µM), for inactives: top-dose activity, negative = inhibition, actives largely listed as inhibitors | actives 4% (n = 1,500) | AID 2794; also: nearly all actives have a fitted effect of over 60% in size
# GAPDH counter: GAPDH inhibition flagged for Giardia aldolase hits. shares compounds with Giardia FBPA inh-1. GAPDH coupling enzyme counterscreen, biochemical, qHTS. Potency, µM (top dose mostly 57.5 µM), inactives show top-dose activity change, negative = inhibition, actives largely listed as inhibitors. actives 6% (n = 1,500). AID 2795; also: nearly all actives have a fitted effect of over 55% in size
# The depositor's hits bear a star; u = inconclusive; x = not tested or not shown; ! = not confirmed by another sample; [ ] = dose if it differs, or a comment. Unless noted, calls follow the shape of the dose curve; as a rule, active = well fitted curve in the direction sought with a large enough effect; inconclusive = small, poorly fitted or top-dose-only effect, or another doubt; inactive = no such curve, though single readings can be large; an effect the other way counts as inactive or inconclusive. % is scaled to controls: 0 for no effect and ±100 for the full control effect; potency is read from the fitted curve at half-maximal effect.
SMILES,Sm TGR inh,LmPK inhibitor,Giardia FBPA inh-1,RE007 growth inh,Tb PYK inh,Giardia growth,Mammal cell tox,Giardia FBPA inh-2,Rabbit aldolase,GAPDH counter
CC(C)(C)c1ccc(OCC(=O)NNC(=S)NC(=O)c2ccco2)c(Br)c1,0%,8%,u,-4%,-21%,x,x,x,x,x
COC(=O)N=Nc1c(O)[nH]c2ccc(Br)cc12,1%,-1%,4%,-12%,-17%,x,x,x,x,x
Cc1cccc(-n2c(-c3ccc(Br)o3)n[nH]c2=S)c1,x,x,x,-4%,u,x,x,x,x,x
CCOC(=O)CN1C(=O)S/C(=C/c2cc(C)n(C)c2C)C1=O,x,x,x,-2%,-4%,x,x,x,x,x
Cc1occc1C(=O)NCc1ccccc1,u,1%,x,-8%,-2%,x,x,x,x,x
CCOC(=O)c1ccc(N2CSC3=C(C#N)C(c4cccs4)CC(=O)N3C2)cc1 (configuration not stated),0%,2%,20µM*,-18%,u,25%,-18%,-13%,-23%,-7%
Cc1[nH]n(-c2ccccc2)c(=O)c1N=Nc1cccc([N+](=O)[O-])c1,-6%,5%,8.9µM*,11%,3%,-37%[38.3 µM],5%,5%,9%,-3%
CC1CCCC/C1=N\NC(=S)Nc1cccnc1 (configuration not stated),u,11%,18µM*,-3%,-14%,24%,0%,-4%,2%,4%
COc1ccccc1NCC(O)COc1ccc(C(C)(C)C)cc1 (configuration not stated),24%,-2%,18µM*,u,-2%,u,9%,-12%,-1%,-12%
COC(=O)c1c(NC(=O)C(Cl)Cl)sc2c1C(C(=O)OC)CC2 (configuration not stated),2%,5%,6%,-13%,-1%,x,x,x,x,x
COc1ccc(CN2CCN(Cc3ccccc3C(F)(F)F)CC2)c(OC)c1,0%,-1%,13µM*,-13%,-6%,u,12%,-2%,8%,-4%
c1ccc(CSc2nnc(NC3CCCCC3)s2)cc1,x,x,x,-9%,-2%,x,x,x,x,x
CCN(CC(=O)NCc1cccs1)C(=O)c1ccc(C)o1,x,x,x,-10%,0%,x,x,x,x,x
CCc1ccc(NC(=O)C(=O)NNC(=O)c2cccc(OC)c2)cc1,-2%,-1%,14%,97%,1%,x,x,x,x,x
COc1ccc(C(=O)CCN2CCN(c3ccc(OC)cc3)CC2)cc1,0%,-7%,9%,u,6%,x,x,x,x,x
Cc1cc(C)c(-n2[nH]nnc2=S)c(C)c1,2%,1%,14µM*,4%,u,8%[10.4 µM],14%,5%,6%,10%
Oc1ccc(/C=N/N=C(c2ccccc2)c2ccccc2)c(O)c1O,-22%,2%,5.6µM*,u,u,15%[10.4 µM],-11%,10µM*,u,u
CCOC(=O)C1=C(C)NC(=O)NC1c1ccc(-c2ccccc2F)o1 (configuration not stated),u,1%,3%,17%,-19%,x,x,x,x,x
S=c1[nH]nc(-c2ccccn2)n1/N=C/c1c(Cl)cccc1Cl,-9%,16%,6.3µM*,3%,-41%,-9%[38.3 µM],6%,-5%,-9%,-3%
COc1ccc(C(=O)/C=C/C(=O)N(Cc2ccc(F)cc2)C(C(=O)NC2CCCCC2)c2ccncc2)c(O)c1 (configuration not stated),-13%,0%,-11%,1%,-4%,x,x,x,x,x
COC(=O)c1c(NC(=O)C(C)(C)C)sc2c1CCN(Cc1ccccc1)C2,0%,2%,11µM*,-1%,-2%,-30%,-16%,-4%,9%,-14%
